In the supplement of paper PMC10849652:
The full data set covers some 7,900 targets. This sample favours those with a hit. About 0.6% of all pairs of compound and target were hits.

Columns and labels:
Test in all cases: log2 fold change, soluble protein after heating vs DMSO (PISA); higher = thermal stabilisation; K562 cells, 10 uM, 30 min; active = over 0.2 and 3.5 SD of the protein, either way, in both replicates (recomputed)
bafetinib = compound: Cc1ccc(NC(=O)c2ccc(CN3CC[C@H](N(C)C)C3)c(C(F)(F)F)c2)cc1Nc1nccc(-c2cncnc2)n1 [bafetinib]
How it was run: (§1)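 Aliquots of K562 cells (2×10^6 cells/mL) treated with 10 μM compound for 30 min were heated for 3 min over 48°C-58°C. After pooling and extraction in PBS with 0.5% NP-40 at 4°C, soluble protein from a 21,000xg, 90 min spin was quantified by TMTpro 16plex LC-MS/MS with channel sums equalised. Thermal stability is expressed against control samples, from duplicates, as a log2 fold change.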

[1] = compound: Cc1cccc(CC(=O)N2CCc3c2ccc(-c2cn(C)c4ncnc(N)c24)c3F)n1
How it was run: as §1

nilotinib = compound: Cc1cn(-c2cc(NC(=O)c3ccc(C)c(Nc4nccc(-c5cccnc5)n4)c3)cc(C(F)(F)F)c2)cn1 [nilotinib]
How it was run: as §1

[2] = compound: Cc1nc(Nc2n[nH]c3c2CN(C(=O)N[C@H](CN(C)C)c2ccccc2)C3(C)C)c2sccc2n1
How it was run: as §1

dasatinib = compound: Cc1nc(Nc2ncc(C(=O)Nc3c(C)cccc3Cl)s2)cc(N2CCN(CCO)CC2)n1 [dasatinib]
How it was run: as §1

[3] = compound: Cc1ncc(-c2ccnc(Nc3ccc(S(C)(=O)=O)cc3)n2)n1C(C)C
How it was run: as §1

[4] = compound: Cn1cc(-c2ccc3c(c2)CCN3C(=O)Cc2cccc(C(F)(F)F)c2)c2c(N)ncnc21
How it was run: as §1

[5] = compound: Cn1cc(-c2ccc3nnc(C(F)(F)c4ccc5ncccc5c4)n3n2)cn1
How it was run: as §1

tipifarnib = compound: Cn1cncc1[C@@](N)(c1ccc(Cl)cc1)c1ccc2c(c1)c(-c1cccc(Cl)c1)cc(=O)n2C [tipifarnib]
How it was run: as §1

mubritinib = compound: FC(F)(F)c1ccc(/C=C/c2nc(COc3ccc(CCCCn4ccnn4)cc3)co2)cc1 [mubritinib]
How it was run: as §1

[6] = compound: NC(=O)Nc1cc(-c2cccc(F)c2)sc1C(=O)N[C@H]1CCCNC1
How it was run: as §1

[7] = compound: NC(=O)c1cnc(N[C@@H]2CCCC[C@@H]2N)nc1Nc1cccc(-n2nccn2)c1
How it was run: as §1

[8] = compound: NC1(c2ccc(-c3nc4ccn5c(=O)[nH]nc5c4cc3-c3ccccc3)cc2)CCC1
How it was run: as §1

[9] = compound: NCC(=O)Nc1ccc(-n2nc(C(F)(F)F)cc2-c2ccc3c(ccc4ccccc43)c2)cc1
How it was run: as §1

entinostat = compound: Nc1ccccc1NC(=O)c1ccc(CNC(=O)OCc2cccnc2)cc1 [entinostat]
How it was run: as §1

vorinostat = compound: O=C(CCCCCCC(=O)Nc1ccccc1)NO [vorinostat]
How it was run: as §1

citarinostat = compound: O=C(CCCCCCNC(=O)c1cnc(N(c2ccccc2)c2ccccc2Cl)nc1)NO [citarinostat]
How it was run: as §1

silmitasertib = compound: O=C(O)c1ccc2c(c1)nc(Nc1cccc(Cl)c1)c1ccncc12 [silmitasertib]
How it was run: as §1

[10] = compound: O=C1NC(=O)C(c2cnc3ccccn23)=C1c1cn2c3c(cc(F)cc13)CN(C(=O)N1CCCCC1)CC2
How it was run: as §1

[11] = compound: c1cc(OCCN2CCCCC2)cc(-c2n[nH]c3ccc(-c4nnc[nH]4)cc23)c1
How it was run: as §1

Measured: log2 fold change

NMD3 (UniProt Q96D46)
active: [2] 0.316
inactive: bafetinib 0.071 | [1] 0.03 | nilotinib 0.025 | dasatinib 0.014 | [3] 0.123 | [4] 0.083 | [5] 0.028 | tipifarnib -0.107 | mubritinib 0.083 | [6] -0.159 | [7] -0.034 | [8] -0.098 | [9] -0.037 | entinostat -0.001 | vorinostat 0 | citarinostat 0.085 | silmitasertib -0.048 | [10] -0.071 | [11] -0.047

NUMB (UniProt P49757)
inactive: bafetinib -0.013 | [1] 0.022 | nilotinib -0.05 | [2] -0.078 | dasatinib 0.017 | [3] -0.12 | [4] 0.063 | [5] -0.008 | tipifarnib 0.059 | mubritinib -0.053 | [6] -0.088 | [7] -0.022 | [8] -0.002 | [9] -0.003 | entinostat -0.041 | vorinostat 0.037 | citarinostat 0.009 | silmitasertib 0.007 | [10] -0.097 | [11] -0.032

MON1B (UniProt Q7L1V2)
UniProt Q7L1V2, sequence (Q7L1V2 whole entry, looked up): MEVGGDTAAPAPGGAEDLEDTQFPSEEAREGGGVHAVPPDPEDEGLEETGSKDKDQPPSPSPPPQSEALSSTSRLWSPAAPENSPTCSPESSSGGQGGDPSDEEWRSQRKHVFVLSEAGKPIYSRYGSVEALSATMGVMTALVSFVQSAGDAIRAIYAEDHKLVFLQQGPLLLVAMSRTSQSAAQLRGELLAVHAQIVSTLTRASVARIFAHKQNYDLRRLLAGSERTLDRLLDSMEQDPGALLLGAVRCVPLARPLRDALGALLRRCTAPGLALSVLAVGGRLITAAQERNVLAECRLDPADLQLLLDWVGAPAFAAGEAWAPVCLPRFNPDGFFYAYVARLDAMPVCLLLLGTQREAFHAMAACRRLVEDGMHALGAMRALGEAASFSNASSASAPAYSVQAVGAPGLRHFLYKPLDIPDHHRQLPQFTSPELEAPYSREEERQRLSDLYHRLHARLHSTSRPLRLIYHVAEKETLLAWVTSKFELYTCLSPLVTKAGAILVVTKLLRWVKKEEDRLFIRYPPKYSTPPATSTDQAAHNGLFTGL
inactive: bafetinib -0.071 | [1] 0.004 | nilotinib 0.025 | [2] 0.015 | dasatinib -0.099 | [3] -0.048 | [4] 0.038 | [5] 0.012 | tipifarnib -0.011 | mubritinib 0.065 | [6] 0.015 | [7] -0.045 | [9] -0.053 | entinostat -0.018 | vorinostat -0.001 | citarinostat 0.056 | silmitasertib 0.032 | [10] 0.052 | [11] -0.081
active: [8] -0.312

MPHOSPH10 (UniProt O00566)
UniProt O00566, sequence (O00566 whole entry, looked up): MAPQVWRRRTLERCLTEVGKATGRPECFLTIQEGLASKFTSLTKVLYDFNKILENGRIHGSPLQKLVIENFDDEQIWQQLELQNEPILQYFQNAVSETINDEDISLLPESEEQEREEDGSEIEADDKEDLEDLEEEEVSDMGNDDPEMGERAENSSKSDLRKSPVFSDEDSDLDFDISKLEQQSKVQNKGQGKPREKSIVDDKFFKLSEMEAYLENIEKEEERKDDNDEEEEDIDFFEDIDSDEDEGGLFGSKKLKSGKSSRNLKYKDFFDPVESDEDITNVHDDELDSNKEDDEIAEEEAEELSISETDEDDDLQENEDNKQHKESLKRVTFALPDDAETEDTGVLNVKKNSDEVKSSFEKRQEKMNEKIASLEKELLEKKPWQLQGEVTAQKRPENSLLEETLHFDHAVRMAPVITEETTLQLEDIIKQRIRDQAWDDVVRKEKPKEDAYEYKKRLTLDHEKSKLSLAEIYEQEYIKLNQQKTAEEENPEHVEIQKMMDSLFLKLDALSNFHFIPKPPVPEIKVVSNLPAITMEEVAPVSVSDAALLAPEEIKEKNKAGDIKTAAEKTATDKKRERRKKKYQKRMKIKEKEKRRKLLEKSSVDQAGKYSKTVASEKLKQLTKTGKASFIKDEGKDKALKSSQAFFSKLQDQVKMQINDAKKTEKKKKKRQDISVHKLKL
inactive: bafetinib 0.137 | [1] -0.045 | nilotinib -0.055 | [2] -0.028 | dasatinib 0.138 | [3] -0.199 | [4] -0.259 | [5] -0.001 | tipifarnib 0.246 | mubritinib -0.069 | [6] 0.089 | [7] 0.016 | [8] 0.186 | [9] 0.064 | entinostat 0.017 | vorinostat 0.045 | citarinostat 0.062 | silmitasertib 0.112 | [10] 0.067 | [11] -0.169

MNAT1 (UniProt P51948)
UniProt P51948, sequence (P51948 whole entry, looked up): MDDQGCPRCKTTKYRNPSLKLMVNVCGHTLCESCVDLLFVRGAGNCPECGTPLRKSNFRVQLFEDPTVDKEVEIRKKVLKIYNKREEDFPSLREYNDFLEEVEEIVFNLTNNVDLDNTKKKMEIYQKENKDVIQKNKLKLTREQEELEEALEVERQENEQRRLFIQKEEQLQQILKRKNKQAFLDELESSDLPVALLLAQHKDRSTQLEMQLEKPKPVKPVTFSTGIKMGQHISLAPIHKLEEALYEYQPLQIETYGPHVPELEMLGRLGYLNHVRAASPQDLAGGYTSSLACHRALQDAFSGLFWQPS
inactive: bafetinib -0.072 | [1] 0.011 | nilotinib -0.033 | [2] 0.023 | dasatinib -0.002 | [3] -0.031 | [4] 0.018 | [5] 0 | tipifarnib 0.025 | mubritinib 0.032 | [6] -0.055 | [7] -0.039 | [8] 0.005 | [9] -0.058 | entinostat -0.028 | vorinostat -0.003 | citarinostat 0.078 | silmitasertib -0.015 | [10] -0.047 | [11] -0.036

NAA38 isoform 2 (UniProt Q9BRA0)
UniProt Q9BRA0, sequence (Q9BRA0 whole entry, looked up): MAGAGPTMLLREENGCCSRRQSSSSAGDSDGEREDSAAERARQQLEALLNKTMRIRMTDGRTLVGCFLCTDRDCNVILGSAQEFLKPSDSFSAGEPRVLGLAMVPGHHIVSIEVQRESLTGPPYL
inactive: bafetinib 0 | [1] -0.019 | nilotinib -0.128 | [2] 0.052 | dasatinib -0.051 | [3] -0.066 | [4] 0.028 | [5] -0.047 | tipifarnib -0.039 | mubritinib -0.03 | [6] -0.064 | [7] -0.029 | [8] -0.105 | [9] 0.026 | entinostat -0.009 | vorinostat -0.041 | citarinostat -0.152 | silmitasertib 0.017 | [10] 0.038 | [11] -0.264

NFATC3 (UniProt Q12968)
inactive: bafetinib 0.041 | [1] -0.064 | nilotinib -0.121 | [2] -0.316 | dasatinib -0.042 | [3] -0.3 | [4] -0.073 | [5] 0.191 | tipifarnib 0.01 | mubritinib -0.01 | [6] -0.15 | [7] -0.137 | [8] 0.034 | [9] 0.007 | entinostat 0.107 | vorinostat 0.045 | citarinostat -0.101 | silmitasertib 0.118 | [10] -0.267 | [11] -0.225

NAPG (UniProt Q99747)
inactive: bafetinib 0 | [1] 0.128 | nilotinib -0.057 | [2] -0.157 | dasatinib -0.133 | [3] -0.011 | [4] 0.034 | [5] 0.033 | tipifarnib -0.094 | mubritinib 0.062 | [6] -0.027 | [7] -0.087 | [8] -0.085 | [9] -0.094 | entinostat 0.102 | vorinostat 0.117 | citarinostat 0.075 | silmitasertib 0.032 | [10] -0.029 | [11] -0.017

NUMA1 (UniProt Q14980)
inactive: bafetinib 0.121 | [1] 0.005 | nilotinib 0.031 | [2] -0.22 | dasatinib 0.019 | [3] -0.013 | [4] -0.194 | [5] -0.031 | tipifarnib 0.086 | mubritinib -0.043 | [6] -0.117 | [7] -0.091 | [8] -0.139 | [9] 0.101 | entinostat 0.072 | vorinostat 0.002 | citarinostat 0.01 | silmitasertib 0.005 | [10] 0.007 | [11] -0.12

MYH10 isoform 3 (UniProt P35580)
UniProt P35580, sequence (P35580 whole entry, looked up): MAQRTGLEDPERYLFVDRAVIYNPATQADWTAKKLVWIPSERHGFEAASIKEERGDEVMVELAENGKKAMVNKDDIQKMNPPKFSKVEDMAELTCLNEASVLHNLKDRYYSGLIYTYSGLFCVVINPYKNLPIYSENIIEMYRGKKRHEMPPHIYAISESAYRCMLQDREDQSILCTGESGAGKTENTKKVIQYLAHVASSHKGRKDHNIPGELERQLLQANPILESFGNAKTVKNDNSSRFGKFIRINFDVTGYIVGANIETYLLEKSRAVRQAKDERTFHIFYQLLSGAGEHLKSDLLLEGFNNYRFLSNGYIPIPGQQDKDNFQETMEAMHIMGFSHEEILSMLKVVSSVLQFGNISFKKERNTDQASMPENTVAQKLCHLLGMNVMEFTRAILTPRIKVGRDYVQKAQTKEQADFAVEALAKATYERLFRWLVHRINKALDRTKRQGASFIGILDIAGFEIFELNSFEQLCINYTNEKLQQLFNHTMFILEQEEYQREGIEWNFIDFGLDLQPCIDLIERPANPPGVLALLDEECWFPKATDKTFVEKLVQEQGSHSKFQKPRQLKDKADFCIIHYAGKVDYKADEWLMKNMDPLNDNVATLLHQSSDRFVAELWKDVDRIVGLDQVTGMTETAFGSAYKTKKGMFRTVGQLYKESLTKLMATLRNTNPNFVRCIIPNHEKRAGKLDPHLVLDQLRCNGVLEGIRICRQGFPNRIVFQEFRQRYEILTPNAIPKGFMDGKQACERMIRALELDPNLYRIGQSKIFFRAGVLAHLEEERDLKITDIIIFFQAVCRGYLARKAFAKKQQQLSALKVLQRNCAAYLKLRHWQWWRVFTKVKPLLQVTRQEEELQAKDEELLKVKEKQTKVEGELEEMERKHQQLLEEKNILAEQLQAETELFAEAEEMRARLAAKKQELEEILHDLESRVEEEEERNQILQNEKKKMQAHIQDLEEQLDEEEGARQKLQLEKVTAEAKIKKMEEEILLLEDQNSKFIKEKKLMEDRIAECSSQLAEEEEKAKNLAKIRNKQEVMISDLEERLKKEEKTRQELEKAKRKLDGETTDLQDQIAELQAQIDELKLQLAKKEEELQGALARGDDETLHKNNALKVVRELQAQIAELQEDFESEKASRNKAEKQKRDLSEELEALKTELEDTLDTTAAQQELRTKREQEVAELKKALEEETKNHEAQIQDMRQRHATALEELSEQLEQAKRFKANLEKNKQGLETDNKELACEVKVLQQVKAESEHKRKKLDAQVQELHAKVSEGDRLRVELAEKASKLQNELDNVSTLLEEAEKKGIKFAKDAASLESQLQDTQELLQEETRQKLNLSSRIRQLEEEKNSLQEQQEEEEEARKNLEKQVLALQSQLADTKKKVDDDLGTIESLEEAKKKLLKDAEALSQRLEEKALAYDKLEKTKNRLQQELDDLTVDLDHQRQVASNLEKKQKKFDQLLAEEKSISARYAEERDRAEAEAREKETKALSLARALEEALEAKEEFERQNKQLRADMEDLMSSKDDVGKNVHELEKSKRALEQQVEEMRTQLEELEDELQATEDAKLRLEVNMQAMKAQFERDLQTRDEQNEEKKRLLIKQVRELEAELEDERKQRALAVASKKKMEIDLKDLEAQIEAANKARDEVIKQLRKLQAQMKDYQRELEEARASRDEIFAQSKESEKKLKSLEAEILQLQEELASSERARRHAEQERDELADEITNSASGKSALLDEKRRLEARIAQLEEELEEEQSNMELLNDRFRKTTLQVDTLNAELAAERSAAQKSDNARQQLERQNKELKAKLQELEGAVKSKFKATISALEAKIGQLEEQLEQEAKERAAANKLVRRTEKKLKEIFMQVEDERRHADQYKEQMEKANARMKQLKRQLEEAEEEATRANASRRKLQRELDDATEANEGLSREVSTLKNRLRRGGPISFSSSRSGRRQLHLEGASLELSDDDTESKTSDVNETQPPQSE
inactive: bafetinib -0.046 | [1] 0.033 | nilotinib -0.049 | [2] -0.001 | dasatinib -0.057 | [3] 0.004 | [4] 0.056 | [5] 0.011 | tipifarnib -0.083 | mubritinib 0.059 | [6] 0.014 | [7] -0.026 | [8] -0.102 | [9] -0.035 | entinostat 0.019 | vorinostat 0.004 | citarinostat 0.041 | silmitasertib -0.008 | [10] -0.036 | [11] 0.013

NFE2 (UniProt Q16621)
inactive: bafetinib -0.048 | [1] -0.13 | nilotinib -0.063 | [2] -0.068 | dasatinib -0.016 | [3] -0.071 | [4] -0.051 | [5] -0.08 | tipifarnib -0.066 | mubritinib 0.026 | [6] 0.035 | [7] -0.049 | [8] -0.091 | [9] -0.062 | entinostat -0.024 | vorinostat 0.055 | citarinostat 0.04 | silmitasertib 0.145 | [10] -0.037 | [11] 0.006

MRPS31 (UniProt Q92665)
inactive: bafetinib 0.066 | [1] 0.042 | nilotinib -0.041 | [2] 0.093 | dasatinib -0.012 | [3] 0.065 | [4] 0.078 | [5] 0.027 | tipifarnib -0.002 | mubritinib 0.138 | [6] -0.001 | [7] 0.03 | [8] -0.05 | [9] 0 | entinostat -0.011 | vorinostat -0.039 | citarinostat 0.008 | silmitasertib -0.012 | [10] -0.036 | [11] -0.083

NACC1 (UniProt Q96RE7)
inactive: bafetinib -0.03 | [1] -0.039 | nilotinib -0.165 | [2] -0.109 | dasatinib -0.198 | [3] -0.12 | [4] -0.041 | [5] 0.034 | tipifarnib -0.084 | mubritinib -0.03 | [6] 0.099 | [7] -0.082 | [8] -0.173 | [9] -0.075 | entinostat 0.062 | vorinostat 0.148 | citarinostat 0.235 | silmitasertib -0.027 | [10] -0.257 | [11] -0.057

NASP (UniProt P49321)
inactive: bafetinib -0.036 | [1] 0.011 | nilotinib -0.013 | [2] -0.032 | dasatinib -0.027 | [3] 0 | [4] -0.02 | [5] 0.009 | tipifarnib -0.026 | mubritinib 0.026 | [6] -0.009 | [7] -0.081 | [8] -0.06 | [9] -0.054 | entinostat 0.035 | vorinostat 0.028 | citarinostat 0.035 | silmitasertib 0.063 | [10] -0.034 | [11] -0.02

MITD1 (UniProt Q8WV92)
UniProt Q8WV92, sequence (Q8WV92 whole entry, looked up): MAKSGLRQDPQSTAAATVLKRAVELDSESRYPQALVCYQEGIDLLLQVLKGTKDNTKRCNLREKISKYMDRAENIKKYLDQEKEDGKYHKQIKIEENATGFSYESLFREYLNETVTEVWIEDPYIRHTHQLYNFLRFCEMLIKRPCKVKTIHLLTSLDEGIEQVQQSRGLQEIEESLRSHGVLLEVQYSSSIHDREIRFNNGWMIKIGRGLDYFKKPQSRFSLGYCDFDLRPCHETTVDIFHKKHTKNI
inactive: bafetinib -0.217 | [1] -0.006 | nilotinib -0.065 | [2] -0.035 | dasatinib 0.006 | [3] -0.101 | [4] 0.01 | [5] 0.009 | tipifarnib 0.098 | mubritinib -0.108 | [6] 0.016 | [7] -0.018 | [8] -0.387 | [9] -0.059 | entinostat -0.08 | vorinostat 0.057 | citarinostat -0.135 | silmitasertib 0.14 | [10] -0.176 | [11] 0.228

NRDC isoform 2 (UniProt O43847)
UniProt O43847, sequence (O43847 whole entry, looked up): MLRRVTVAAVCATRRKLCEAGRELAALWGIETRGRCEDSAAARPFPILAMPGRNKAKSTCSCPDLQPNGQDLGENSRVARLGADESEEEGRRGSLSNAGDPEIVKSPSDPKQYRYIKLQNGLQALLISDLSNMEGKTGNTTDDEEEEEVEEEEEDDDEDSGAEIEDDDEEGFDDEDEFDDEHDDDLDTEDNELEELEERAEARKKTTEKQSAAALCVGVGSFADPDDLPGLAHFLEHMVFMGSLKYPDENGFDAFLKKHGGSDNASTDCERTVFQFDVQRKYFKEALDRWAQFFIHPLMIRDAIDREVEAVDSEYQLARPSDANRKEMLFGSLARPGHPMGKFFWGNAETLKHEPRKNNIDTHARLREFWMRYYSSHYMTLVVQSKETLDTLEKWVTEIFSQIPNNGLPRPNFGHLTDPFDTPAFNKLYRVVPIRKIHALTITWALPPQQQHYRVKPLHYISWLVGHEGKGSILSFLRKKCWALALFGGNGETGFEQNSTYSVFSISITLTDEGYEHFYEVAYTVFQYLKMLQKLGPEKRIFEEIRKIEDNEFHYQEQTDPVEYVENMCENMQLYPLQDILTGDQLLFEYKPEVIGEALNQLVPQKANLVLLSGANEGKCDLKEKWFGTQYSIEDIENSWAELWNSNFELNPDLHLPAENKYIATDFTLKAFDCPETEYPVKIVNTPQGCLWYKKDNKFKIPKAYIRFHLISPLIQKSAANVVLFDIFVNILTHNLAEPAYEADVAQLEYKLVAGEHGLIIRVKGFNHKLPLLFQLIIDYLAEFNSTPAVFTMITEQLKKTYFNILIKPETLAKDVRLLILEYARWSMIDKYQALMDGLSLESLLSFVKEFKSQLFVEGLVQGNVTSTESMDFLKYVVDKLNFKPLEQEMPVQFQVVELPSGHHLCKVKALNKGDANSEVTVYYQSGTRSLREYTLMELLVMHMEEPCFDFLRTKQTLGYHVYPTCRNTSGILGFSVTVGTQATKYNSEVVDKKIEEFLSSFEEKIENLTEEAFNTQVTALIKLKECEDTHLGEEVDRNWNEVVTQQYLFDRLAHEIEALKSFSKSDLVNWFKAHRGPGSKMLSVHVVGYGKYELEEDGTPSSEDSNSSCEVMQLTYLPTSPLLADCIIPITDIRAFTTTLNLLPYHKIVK
inactive: bafetinib 0.022 | [1] 0.072 | nilotinib -0.019 | [2] -0.023 | dasatinib -0.133 | [3] 0.011 | [4] -0.01 | [5] -0.044 | tipifarnib -0.129 | mubritinib 0.088 | [6] -0.01 | [7] -0.044 | [8] -0.057 | [9] -0.036 | entinostat 0.043 | vorinostat 0.04 | citarinostat 0.024 | silmitasertib 0.025 | [10] -0.05 | [11] -0.06
